ATXN viability = Viability Counterscreen for Primary qHTS for Inhibitors of ATXN expression; S2 cells (HEK-293 line with an ATXN2-luciferase reporter) viability, CellTiter-Fluor protease fluorescence, 24 h; Potency, µM (titrated, usually from 56.7 µM), hits mostly cytotoxic; 400,000 tested, 0.49% active; further: potency means the concentration at half of the fitted maximal effect; nearly all actives have a fitted effect of over 40% in size
HepG2 viability = qHTS for Inhibitors of TGF-b: Cytotox Counterscreen; HepG2 CAGA-GFP viability, ATP luminescence, 18 h; Potency, µM (titrated, usually from 46.1 µM), for the others: at the highest dose activity change, negative = cytotoxicity, hits mostly cytotoxic; 410,000 tested, 0.76% active; AID 588856, 2011; further: potency means the concentration at half of the fitted maximal effect
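CellTiter-Glo luminescence gave cytotoxicity after 18 hours at 37 degrees C. The cells were HepG2 CAGA-GFP in 1% FBS DMEM, stimulated with 500 pg/mL TGF-beta after compound addition. %Activity was normalised to no-cell wells (complete cell-killing) and DMSO (no toxicity), and curves were fitted and classified.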
ATXN2 expr inh = Primary qHTS for Inhibitors of ATXN expression | 360,000 tested, 0.72% active | HEK-293 ATXN2-luciferase reporter, luminescence, 24 h | Potency, µM (titrated, usually from 57 µM), without a hit: at the highest dose activity change, negative = inhibition, actives largely listed as inhibitors | AID 1745845, 2022; further: potency means the concentration at half of the fitted maximal effect; on the % scale 0 is the no-effect control and ±100 the full control effect; nearly all actives have a fitted effect of over 55% in size
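ATXN2-luciferase reporter cells (luciferase flanked by upstream and downstream ATXN2 gene portions) were treated 24 h at 37 °C with compounds at up to 57 uM. SteadyGlo luminescence gave expression; GF-AFC fluorescence gave viability.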
Six1-Eya2 inh = qHTS Assay for Inhibitors of the Six1/Eya2 Interaction. Homeobox protein SIX1 (Homo sapiens) + Protein phosphatase EYA2 (Homo sapiens), …. AlphaScreen GST-Six1/His-Eya2 binding, biochemical; stronger effect = lower value. activity change, % (concentration not given with the values). 360,000 tested, 0.56% active. AID 651725, 2012; in the data active means activity change below about -65%; inconclusive means mostly about -30% to -63%; further: on the % scale 0 is the no-effect control and ±100 the full control effect
Target sequence (O00167 whole entry, looked up): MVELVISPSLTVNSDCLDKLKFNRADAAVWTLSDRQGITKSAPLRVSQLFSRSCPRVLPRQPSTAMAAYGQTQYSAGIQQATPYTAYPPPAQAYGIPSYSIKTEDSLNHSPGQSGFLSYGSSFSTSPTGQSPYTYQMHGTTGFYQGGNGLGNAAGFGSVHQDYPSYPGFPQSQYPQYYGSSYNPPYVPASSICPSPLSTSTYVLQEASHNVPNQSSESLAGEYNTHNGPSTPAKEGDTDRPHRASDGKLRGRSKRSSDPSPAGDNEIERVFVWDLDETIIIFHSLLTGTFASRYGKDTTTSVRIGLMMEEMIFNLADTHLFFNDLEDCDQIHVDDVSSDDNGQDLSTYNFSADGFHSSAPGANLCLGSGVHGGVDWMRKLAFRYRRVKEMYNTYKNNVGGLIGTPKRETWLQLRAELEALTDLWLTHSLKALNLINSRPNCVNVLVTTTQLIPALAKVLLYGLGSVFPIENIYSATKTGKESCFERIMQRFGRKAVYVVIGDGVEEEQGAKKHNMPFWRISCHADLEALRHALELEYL
Target sequence (Q15475 whole entry, looked up): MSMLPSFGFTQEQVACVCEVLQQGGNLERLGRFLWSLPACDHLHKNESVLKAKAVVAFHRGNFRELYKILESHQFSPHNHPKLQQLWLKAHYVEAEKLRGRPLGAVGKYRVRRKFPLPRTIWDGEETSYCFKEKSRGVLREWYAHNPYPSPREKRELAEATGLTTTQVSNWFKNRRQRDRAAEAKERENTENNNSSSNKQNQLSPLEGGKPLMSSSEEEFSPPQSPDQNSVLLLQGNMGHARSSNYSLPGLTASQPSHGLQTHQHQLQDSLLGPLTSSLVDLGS
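AlphaScreen with GST-Six1 and His-Eya2 (5X mix: 250 nM and 500 nM), glutathione donor and nickel acceptor beads; buffer 50 mM Tris pH 8.0, 300 mM NaCl, 1 mM TCEP; 1 h at 37 C in the dark.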
CtBP-E1A blk = qHTS Assay for Inhibitors of the CtBP/E1A Interaction | AlphaScreen GST-E1A/His-CtBP binding, 1536-well; stronger effect = lower value | CtBP / adenovirus E1A interaction (AlphaScreen) | AID 651724, 2012 | 340,000 tested, 0.49% active | activity change, % (no concentration beside the values); in the data active means activity change below about -65%; inconclusive means mostly about -30% to -63%; further: on the % scale 0 is the no-effect control and ±100 the full control effect
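In 5 uL wells, 23 nL compound meets equimolar GST-E1A and His-CtBP (5X stock 125 nM each) for 2 h, 37 °C. Beads (5X, 50 ug/mL) then 1 h, 37 °C, dark.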
TGFb SMAD3 inh = qHTS for Inhibitors of TGF-b | Potency, µM (titrated, usually from 46.1 µM), without a hit: at the highest dose activity, negative = inhibition, most hits filed as inhibitors | HepG2 CAGA-GFP TGF-b/SMAD3 reporter, GFP fluorescence, 18 h; TGF-beta stimulated, 500 pg/mL final | AID 588855, 2011 | 410,000 tested, 1.2% active; further: potency means the concentration at half of the fitted maximal effect; on the % scale 0 is the no-effect control and ±100 the full control effect; nearly all actives have a fitted effect of over 65% in size
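Read-out: total well GFP (ex488/em500-530) summed from mean per-cell fluorescence. Cells: HEPG2 CAGA-GFP, 1% FBS DMEM, 18 h at 37 degrees C with 500 pg/mL final TGF-beta. Unstimulated wells served as the full-inhibition control; stimulated DMSO wells = 0%.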
* marks the source's active call; other numbers are inactive results; i = inactive; u = inconclusive; x = no result shown; ! = not confirmed by another sample; [ ] = remark or other dose. In the library only some 2.8% were active in any assay of this set; here they are far more common. Unless noted, the call rests on the fitted dose curve; in most records, active means well fitted curve in the direction sought with a large enough effect; inconclusive means small, poorly fitted or top-dose-only effect, or another doubt; inactive means no such curve, though single readings can be large; an effect the other way counts as inactive or inconclusive.

SMILES	ATXN viability	HepG2 viability	ATXN2 expr inh	Six1-Eya2 inh	CtBP-E1A blk	TGFb SMAD3 inh
O=C1Cn2nnc(-c3ccccc3)c2C2c3ccccc3CCN12 (stereo not drawn)	i	-3%	14%	6	2	-24%
COc1ccc(NC(=O)N(C)[C@H]2C[C@H]3c4[nH]c5ccc(-c6cccc(C)c6)cc5c4CCN3C[C@H]2[C@H](C)O)cc1	x	-121%	25µM*	-29	-21	u
CCCCCOc1ccc(NC(=O)CSc2cccc3cccnc23)cc1	i	20µM*	-38%	-92*	-95*	u
CCN1CCN(c2ccc(NC(=O)c3ccc([N+](=O)[O-])o3)cc2Cl)CC1	u	-6%	-11%	-6	-13	u
CN(C)S(=O)(=O)c1cccc(NC(=S)N/N=C/c2ccc(O)c(O)c2O)c1	u	-9%	-12%	-93*	-97*	u
Cc1ccccc1Nc1cc2ccccc2c(=O)[nH]1	u	11µM*	-5%	31	u	4.5µM*
CC1=Nc2cc(C(=O)O)ccc2Sc2ccc(C)cc21	i	5%	11%[11.3 µM]	2	9	0%
O=C(NN=Cc1ccccc1O)C(O)c1ccccc1 (stereo not drawn)	u	-20%	-25%	u	-68*	0%
COc1ccc(CCN2C(=O)CSC2=S)cc1OC	22µM*	-58%	u	-7	-4	u
COCCNc1nc(N)c([N+](=O)[O-])c(NC2CCCCC2)n1	i	-7%	-20%	-5	-27	0%
Cc1cccc2sc(N(Cc3cccnc3)C(=O)CCOc3ccccc3)nc12	x	-31%	x	x	x	u
Cc1onc(-c2ccccc2Cl)c1C(=O)NCc1cccnc1	i	-5%	2%	3	7	11%
CCN1CCN(CCCNC(=O)c2ccc3c(c2)NC(=O)/C(=C\c2cccc(C)c2)S3)CC1	u	13µM*	x	5	x	u
COc1ccc(NC(=O)CSc2nc(-c3ccc(OC)cc3)cc(=O)[nH]2)cc1	i	-1%	6%	x	x	32%
COc1cc(C(=O)N=c2sccn2C)c([N+](=O)[O-])cc1OC	i	3%	10%	6	-4	0%
O=[N+]([O-])c1ccc(C=C2c3ccccc3-c3ccccc32)cc1	x	-62%	x	x	x	u
CCN(CC)c1ccc(/C=N/N2CCN(Cc3ccccc3Cl)CC2)cc1	i	0%	-4%	-74*	-27	12%
Cc1ccsc1C(=O)N/N=C/c1ccc2c(c1)OCO2	i	5.6µM*	43%	6	6	-18%
C/C(=N\Nc1cc(N2CCCCC2)nc(C)n1)c1ccc(Br)cc1	i	16µM*	u	-6	-15	10µM*
Oc1c(N=Nc2ccccn2)ccc2ccccc12	10µM*	-44%	7.9µM*	-97*	-95*	6.3µM*
CS(=O)(=O)c1ccc(C(=O)OCC(=O)Nc2ccc(OC(F)(F)F)cc2)cc1[N+](=O)[O-]	x	-105%	x	x	x	u
COc1ccc(/C=N/NC(=O)c2ccco2)cc1Cn1nc(C)cc1C	i	2%	14%	1	-4	10%
C#CC(c1ccccc1)(c1ccccc1)n1ccnc1	i	-17%	x	-12	0	-5%
COc1cc(C=C2CN(C)C(=O)C2=O)ccc1O	28µM*	-30%	x	-1	0	-3%
CCOc1ccc(CN(C)c2nc(-c3cccnc3)nc3ccccc23)cc1OC	u	-29%	19µM*	-23	21	u
O=C(O)c1ccccc1C(=O)Nc1cccc([N+](=O)[O-])c1	i	6%	x	3	x	16%
Cc1cc(=O)[nH]c2ccc(O)cc12	x	4%	x	x	x	3%
N#Cc1c(N)[nH]c2ccc(Sc3ccccc3)cc12	u	1%	2%	-6	0	16µM*
